D3 antag: antagonists of human D3 dopamine receptor | D3R cells, DiscoveRx beta-arrestin luminescence, antagonist mode; stronger effect = lower value | max response, negative = inhibition, % | 360,000 compounds, 2.5% hits; in the data active = max response below about -50%; inconclusive = no clear call, values can overlap the other calls; also: % is scaled to controls: 0 for no effect and ±100 for the full control effect
Target sequence (P35462 whole entry, looked up): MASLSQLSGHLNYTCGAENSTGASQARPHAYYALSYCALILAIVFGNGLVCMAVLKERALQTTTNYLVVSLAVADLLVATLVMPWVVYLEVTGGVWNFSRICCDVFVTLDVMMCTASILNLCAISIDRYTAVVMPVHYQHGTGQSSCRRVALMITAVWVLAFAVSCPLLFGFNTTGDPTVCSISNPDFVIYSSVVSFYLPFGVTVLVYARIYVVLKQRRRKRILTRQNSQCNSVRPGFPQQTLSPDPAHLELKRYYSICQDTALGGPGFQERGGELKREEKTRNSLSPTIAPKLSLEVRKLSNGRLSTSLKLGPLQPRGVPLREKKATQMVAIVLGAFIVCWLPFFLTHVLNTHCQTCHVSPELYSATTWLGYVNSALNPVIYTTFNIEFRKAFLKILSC
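Cells plated overnight at 1500 cells/well, then exposed to library compounds with dopamine controls for 90 minutes at 37 degrees C. DiscoveRx reagent added for 30–60 minutes at room temperature; luminescence read, quantitative HTS format.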
SW480 rerep: DNA re-replication induction in SW480 cells; 340,000 compounds, 1.8% hits; AID 624297; SW480 DNA re-replication, Hoechst DNA content imaging, 48 h; Potency, µM (top dose mostly 46.1 µM), for inactives: at the top dose re-replication activation, most hits filed as activators; also: potency is read from the fitted curve at half-maximal effect; % of control where 0% means no effect; nearly all actives have a fitted effect of over 55% in size
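Compounds, transferred as 23 nL by pin tool, were incubated with cells for 48 hr; DNA content per nucleus was then quantified by Hoechst staining and fluorescence plate imaging.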
D3 ag: agonists of human D3 dopamine receptor; P35462; 410,000 compounds, 0.58% hits; D3R DiscoveRx beta-arrestin cells, luminescence, 90 min; max activation, %; in the data active = max activation above about 30%; also: 0% is about no effect
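Agonist mode: compounds and dopamine controls were applied to plated cells for 90 min at 37 degrees C after an overnight attachment at 1500 cells/well. Luminescent read-out followed 30 - 60 minutes at room temperature with DiscoveRx detection reagent.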
KB-V1 cytotox: kills drug-selected multidrug resistant KB-V1 cells | Potency, µM (series often up to 46.1 µM), usual class: cytotoxic | KB-V1 MDR cells viability, CellTiter-Glo, 72 h | 400,000 compounds, 3.4% hits | AID 1347076; also: potency is read from the fitted curve at half-maximal effect; % is scaled to controls: 0 for no effect and ±100 for the full control effect; nearly all actives have a fitted effect of over 60% in size
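Drug-selected KB-V1 cells, grown in DMEM lacking phenol red with 10% FBS, receive compound titrations; after three days at 37 degrees C, surviving cell ATP is quantified by CellTiter-Glo luminescence and responses normalized and curve-fitted.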
KB-3-1 tox: kills parental KB-3-1 adenocarcinoma cells. KB-3-1 viability, CellTiter-Glo ATP luminescence, 72 h. Potency, µM (top dose mostly 46.1 µM), usual class: cytotoxic. 400,000 compounds, 1.4% hits. AID 1347075; also: potency is read from the fitted curve at half-maximal effect; % is scaled to controls: 0 for no effect and ±100 for the full control effect; nearly all actives have a fitted effect of over 60% in size
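Using CellTiter-Glo luminescence, growth of non-resistant KB-3-1 adenocarcinoma cells is assessed 72 h after pin-tool compound addition at 37 °C. Normalized responses across the concentration series yield fitted curves.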
MCF10A rereplic: induces DNA re-replication in MCF 10a normal breast cells; Potency, µM (doses to about 46.1 µM), without a hit: top-dose activity, positive = re-replication, hits mostly activators; MCF 10A DNA re-replication, Hoechst nuclear intensity, 48 h; AID 624296; 350,000 compounds, 2.9% hits; also: potency is read from the fitted curve at half-maximal effect; % of control where 0% means no effect; nearly all actives have a fitted effect of over 50% in size
Active calls of the source: *; [ ] = remark or other dose. Only some compounds are listed: those with a hit (about 8.9% of all), similar ones and a draw of the others. Unless noted, calls follow the shape of the dose curve; as a rule, active = well fitted curve in the direction sought with a large enough effect; inconclusive = small, poorly fitted or top-dose-only effect, or another doubt; inactive = no such curve, though single readings can be large; an effect the other way counts as inactive or inconclusive.

Results for Cc1ccccc1CNC(=O)C(C)n1nc(C)n2c(cc3occc32)c1=O (stereo unspecified) ?
D3 ag: 7

Results for Cc1cc(C)c(C#N)c(SCC(=O)Nc2ccccc2C)n1 ?
D3 antag: 0; SW480 rerep: -1%; D3 ag: 6; KB-V1 cytotox: inactive; KB-3-1 tox: inactive; MCF10A rereplic: 27%

Results for COC(=O)[C@@]1(Cc2ccc(OC)cc2)[C@H]2c3cc(C(=O)N4CCCC4)n(Cc4cc(C)n(C)n4)c3C[C@H]2CN1C(=O)c1ccccc1 ?
D3 antag: 6; D3 ag: 3; KB-V1 cytotox: inactive; KB-3-1 tox: inactive

What do the screens show for `Cc1ccc(-c2nc3ccc(C)cn3c2Cc2cccc(Cl)c2)cc1`?
D3 antag: 41; D3 ag: 1; KB-V1 cytotox: inconclusive; KB-3-1 tox: inactive

How did COc1ccc(-c2ccc(N(C)C)cc2)cc1[C@H]1[C@@H]2C=CCC[C@@]2(C)C(=O)N1Cc1ccccc1 do in these assays?
D3 antag: -8; SW480 rerep: inconclusive; D3 ag: -10; KB-V1 cytotox: inconclusive; KB-3-1 tox: 18µM*; MCF10A rereplic: 17%

What do the screens show for `CCCCn1nnc(NC(=O)c2ccc(-c3cccc(Cl)c3)o2)n1`?
D3 antag: -86*; SW480 rerep: 2%; D3 ag: -4; KB-V1 cytotox: inconclusive; KB-3-1 tox: inactive; MCF10A rereplic: inconclusive

What do the screens show for `O=C(O)c1cnc(-c2ccccc2)nc1-c1ccccc1`?
D3 antag: 3; SW480 rerep: -10%; D3 ag: 4; KB-V1 cytotox: inactive; KB-3-1 tox: inactive; MCF10A rereplic: 2%

Results for CCCn1c(SCc2nc(-c3cc(OC)ccc3OC)no2)nnc1-c1ccc(Cl)cc1 ?
D3 ag: 9; KB-V1 cytotox: inconclusive; KB-3-1 tox: inactive

What do the screens show for `Cc1ccc(OCCC(=O)OCC(=O)Nc2ccc(Cl)cn2)cc1`?
D3 antag: 0; SW480 rerep: -5%; D3 ag: 0; KB-V1 cytotox: inactive; KB-3-1 tox: inactive; MCF10A rereplic: 1%

What do the screens show for `NC(=O)c1ccsc1NC(=O)c1ccc([N+](=O)[O-])o1`?
D3 antag: 0; SW480 rerep: inconclusive; D3 ag: -8; KB-V1 cytotox: inconclusive; KB-3-1 tox: inconclusive; MCF10A rereplic: 3.7µM*

What do the screens show for `O=C(Nc1ccccc1)Nc1nnc([C@@H]2C[C@H](O)[C@@H](CO)O2)s1`?
D3 antag: -68*; D3 ag: -12; KB-V1 cytotox: inactive; KB-3-1 tox: inactive

What do the screens show for `CCc1ccc(-n2c(SCc3cccc(F)c3)nc3[nH]ncc3c2=O)cc1`?
D3 ag: 4; KB-V1 cytotox: inactive; KB-3-1 tox: inactive

Results for Cn1nnc2cc(NC(=O)Nc3ccccc3F)ccc21 ?
D3 antag: -17; D3 ag: -11; KB-V1 cytotox: inactive; KB-3-1 tox: inactive

What do the screens show for `CCOc1ccc(NC(=O)CSc2oc(-c3ccc(C)cc3)nc2S(=O)(=O)c2ccc(C)cc2)cc1`?
D3 ag: 6; KB-V1 cytotox: inactive; KB-3-1 tox: inactive

How did CCOc1ccc(NC(=O)c2cccc(N3CCCS3(=O)=O)c2)cc1 do in these assays?
D3 ag: 1; KB-V1 cytotox: inactive; KB-3-1 tox: inactive

How did CC(Sc1nc2ccccc2c(=O)n1C)C(=O)N(C)C1CCCCC1 (stereo unspecified) do in these assays?
D3 antag: -4; SW480 rerep: -5%; D3 ag: 10; KB-V1 cytotox: 5.8µM*; KB-3-1 tox: inconclusive; MCF10A rereplic: inconclusive

What do the screens show for `COc1ccccc1NC(=O)c1ccc([N+](=O)[O-])o1`?
D3 antag: -1; SW480 rerep: 7.3µM*; D3 ag: 8; KB-V1 cytotox: inactive; KB-3-1 tox: inconclusive; MCF10A rereplic: inconclusive

What do the screens show for `COc1cc([N+](=O)[O-])cc(/C=N/NC(=O)C(C)Nc2ccccc2C)c1O` (stereo unspecified)?
D3 antag: -98*; SW480 rerep: inconclusive; D3 ag: -20; KB-V1 cytotox: 12µM*; KB-3-1 tox: inconclusive; MCF10A rereplic: 1.6µM*

What do the screens show for `FC(F)(F)c1cccc(Nc2c3c(nc4ccc(Cl)cc24)CCC3)c1`?
D3 ag: 1

How did COc1ccc(C(=O)Cc2ccc(OC)c(OC)c2)cc1 do in these assays?
D3 antag: -7; SW480 rerep: 2%; D3 ag: 4; KB-V1 cytotox: 23µM*; KB-3-1 tox: inactive; MCF10A rereplic: -4%

How did CC1=C(Sc2nc3ccccc3[nH]2)C(=O)NC(C)(C)C1 do in these assays?
D3 antag: -2; SW480 rerep: 0%; D3 ag: 1; KB-V1 cytotox: inactive; KB-3-1 tox: inactive; MCF10A rereplic: -4%

Results for COc1cccc2sc3ccc(C#CC4(N)CCCCC4)cc3c(=O)c12 ?
D3 antag: 26; SW480 rerep: 27%; D3 ag: 0; KB-V1 cytotox: inactive; KB-3-1 tox: inconclusive; MCF10A rereplic: inconclusive

Results for COc1ccc(OCC(=O)Nc2ccc3c(c2)N(C)C(=O)c2ccccc2S3)cc1 ?
D3 ag: 1; KB-V1 cytotox: inactive; KB-3-1 tox: inactive

What do the screens show for `COc1ccc(C(C)=O)cc1COC(=O)C1CCN(C(=O)c2ccc(Cl)cc2)CC1`?
D3 antag: -10; SW480 rerep: -1%; D3 ag: 0; KB-V1 cytotox: inactive; KB-3-1 tox: inactive; MCF10A rereplic: 0%

How did Cc1cccc(-c2n[nH]c(=S)n2/N=C/C=C/c2ccco2)c1 do in these assays?
D3 antag: -98*; SW480 rerep: -23%; D3 ag: -10; KB-V1 cytotox: inactive; KB-3-1 tox: inactive; MCF10A rereplic: -1%

What do the screens show for `CCCCC(C(=O)NCCC(C)C)N(CCCN1CCOCC1)C(=O)c1snc(C(N)=O)c1N` (stereo unspecified)?
D3 antag: -25; SW480 rerep: -3%; D3 ag: -7; KB-V1 cytotox: 9.2µM*; KB-3-1 tox: inactive; MCF10A rereplic: 18%

What do the screens show for `CCOC(=O)/C(N=Nc1ccc(C(=O)O)cc1[N+](=O)[O-])=C(\C)O`?
D3 antag: 4; SW480 rerep: -67%; D3 ag: -4; KB-V1 cytotox: inactive; KB-3-1 tox: inactive; MCF10A rereplic: 3.7µM*

Results for CC1(C)CC(N2CCCC2)=CC(=[N+]2CCCCC2)C1 ?
D3 antag: 23; SW480 rerep: 3%; D3 ag: -1; KB-V1 cytotox: inactive; KB-3-1 tox: 5.2µM*; MCF10A rereplic: inconclusive

What do the screens show for `COc1ccccc1C(CNc1ncnc2sc(C)c(C)c12)N(C)C` (stereo unspecified)?
D3 antag: -5; SW480 rerep: inconclusive; D3 ag: -12; KB-V1 cytotox: inactive; KB-3-1 tox: inactive; MCF10A rereplic: inconclusive

Source: PubChem
